Rows were chosen to be rich in hits. Some 7.9% of all compounds tested hit in one or more screens of this group.
SW480 rereplic – induces DNA re-replication in SW480 colon adenocarcinoma cells. SW480 DNA re-replication, Hoechst DNA content imaging, 48 h. Potency, µM (doses to about 46.1 µM), for the others: at the top dose re-replication activation, usual class: activators. actives 1.8% (n = 340,000). AID 624297; also: % of control where 0% means no effect; nearly all actives have a fitted effect of over 55% in size
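DNA re-replication was detected as more nuclei of elevated Hoechst intensity after 48 hr exposure to compound (23 nL pinned per well of 250 cells).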
KB-3-1 tox – KB-3-1 parental cell cytotoxicity. Potency, µM (highest dose often 46.1 µM), actives largely listed as cytotoxic. actives 1.4% (n = 400,000). KB-3-1 viability, CellTiter-Glo ATP luminescence, 72 h. AID 1347075; also: % is scaled to controls: 0 for no effect and ±100 for the full control effect; nearly all actives have a fitted effect of over 60% in size
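Using CellTiter-Glo luminescence, growth of non-resistant KB-3-1 adenocarcinoma cells is assessed 72 h after pin-tool compound addition at 37 °C. Normalized responses across the concentration series yield fitted curves.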
KB-V1 MDR tox – KB-V1 MDR subline cytotoxicity; Potency, µM (titrated, usually from 46.1 µM), actives largely listed as cytotoxic; KB-V1 MDR cells viability, CellTiter-Glo, 72 h; actives 3.4% (n = 400,000); also: % is scaled to controls: 0 for no effect and ±100 for the full control effect; nearly all actives have a fitted effect of over 60% in size
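Readout: CellTiter-Glo luminescence, 10 min after addition. Cells: KB-V1 MDR subline, 72 h at 37 degrees C with compound. Analysis: corrected, normalized data fitted to concentration-effect curves.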
HT1080 IDH1KD tx – kills HT-1080 cells with IDH1 knockdown; HT-1080 IDH1 knockdown viability, ATP luminescence, 48 h; Potency, µM (doses to about 46.1 µM), for the others: at the highest dose activity, negative = toxicity, usual class: cytotoxic; actives 2% (n = 360,000); AID 686971;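 also: 0% = DMSO wells and -100% = cell-free medium wells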
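HT-1080-IDH1KD cells (IDH1 knocked down), 750/well in RPMI with 5% FBS, treated with compound 48 h at 37 degrees C. Viability by CellTiter-Glo luminescence, normalised to DMSO and no-cell wells; concentration-response curves classed.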
MCF10A rereplic – inducers of DNA re-replication in MCF 10A breast cells; Potency, µM (highest dose often 46.1 µM), for inactives: top-dose activity, positive = re-replication, usual class: activators; MCF 10A DNA re-replication, Hoechst nuclear intensity, 48 h; actives 2.9% (n = 350,000); also: % of control where 0% means no effect; nearly all actives have a fitted effect of over 50% in size
HT1080-NT tox – kills 2HG-producing HT-1080-NT fibrosarcoma cells; AID 686970; HT-1080-NT fibrosarcoma viability, CellTiter-Glo ATP luminescence, 48 h; Potency, µM (highest dose often 46.1 µM), for the others: at the top dose activity, negative = less viability, actives largely listed as cytotoxic; actives 1.6% (n = 360,000);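 also: NT is the 2HG producing partner of a matched IDH1 knockdown line; 0% = DMSO-treated cells and -100% = media-only wells without cells; nearly all actives have a fitted effect of over 55% in size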
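Luminescent CellTiter-Glo readout after 48 hours of compound exposure at 37 degrees C defined viability of HT-1080-NT cells. Activity was normalized to DMSO wells and cell-free media wells; concentration-response curves were fitted and assigned curve classes.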
* hit, by the source's call; i = inactive; ? = inconclusive; · = no result shown; [ ] = another dose, or the depositor's remark. Calls follow the shape of the dose curve; as a rule, active = well fitted curve in the direction sought with a large enough effect; inconclusive = small, poorly fitted or top-dose-only effect, or another doubt; inactive = no such curve, though single readings can be large; an effect the other way counts as inactive or inconclusive. Potency is read from the fitted curve at half-maximal effect.

SMILES	SW480 rereplic	KB-3-1 tox	KB-V1 MDR tox	HT1080 IDH1KD tx	MCF10A rereplic	HT1080-NT tox
O=C(CSc1nc2ccccc2n1S(=O)(=O)c1cccc([N+](=O)[O-])c1)NCCc1ccccc1	-1.8%	?	3.66µM*	-8.9%	14.5%	-4.0%
Cc1ccc(NC(=O)Cc2coc3ccc(C(C)C)cc23)cc1Cl	·	?	16.4µM*	·	·	·
COCCn1c(C)cc(C2=NNC(=Nc3ccccc3F)SC2)c1C	5.3%	18.4µM*	11.6µM*	-10.1%	19.2%	-0.7%
CCOC(=O)C/C(=N\Nc1ncnc2ccccc12)c1ccccc1	-3.7%	i	16.4µM*	1.4%	28.1%	-17.8%
CCOC(=O)N1CCC(NC(=O)CCc2c(C)nc3nc(C)nn3c2C)CC1	-9.1%	i	i	10.7%	-6.4%	0.2%
CCN1CCCC1CNC(=O)c1cc2c(-c3cccc(OC)c3)nn(C)c2s1 (stereo unspecified)	6.7%	i	i	?	12.6%	20.6µM*
Cc1cc(Br)cc(Cl)c1OCC(=O)NC(=O)NCc1ccccc1	6.7%	i	i	-0.4%	18.4µM*	6.3%
Brc1ccc(-c2ccc(/C=N/Nc3nc4ccccc4[nH]3)o2)cc1	5.8µM*	i	i	?	11.6µM*	?
CCC(C)(C)NC(=O)CN(C(=O)CCC(=O)Nc1nccs1)c1ccccc1C	-6.7%[9.22 µM]	i	i	-8.9%	0.0%	0.3%
Cc1ccc(S(=O)(=O)NCC(=O)N(CC(=O)NC2CCCC2)CC2CCCO2)cc1 (stereo unspecified)	9.5%	i	i	18.0%	-0.8%	14.1%
O=C(CCCSc1nc(-c2ccco2)cc(C(F)(F)F)n1)Nc1ccc2c(c1)OCO2	2.3%	i	i	-23.6%	-1.6%	-23.1%
CCOC(=O)C1(C(F)(F)F)N=C(C(F)(F)F)Nc2ccc(F)cc21 (stereo unspecified)	13µM*	i	?	7.5%	-1.9%	13.0%
CC(=O)N1CCN(c2ccc(NC(=O)c3ccc([N+](=O)[O-])o3)cc2Cl)CC1	?	?	?	6.51µM*	3.26µM*	3.26µM*
CCCOc1nc2c(c(=O)n(C)c(=O)n2C)n1C	-2.6%	i	i	10.0%	-4.8%	17.3%
Cc1ccc(S(=O)(=O)NCC(c2ccc(N(C)C)cc2)N2CCCC2)cc1 (stereo unspecified)	·	i	i	·	·	·
Cc1ccccc1-c1noc(CSc2nc3ccccc3[nH]2)n1	·	i	i	·	·	·
Nc1ncnc2oc(-c3ccco3)c(-c3ccco3)c12	-2.9%	i	20.6µM*	?	6.3%	?
O=C(CSc1nnc(-c2ccc3c(c2)OCO3)n1-c1ccccc1)c1ccccc1	-1.6%	i	8.2µM*	23.5%	-3.3%	14.7%
O=C(NC(c1ccccc1)c1ccsc1)C1CCN(Cc2ccc(Oc3ccccc3)cc2)CC1 (stereo unspecified)	·	i	i	14.6µM*	·	18.4µM*
O=C(/C=C/c1ccccc1Cl)Nc1ccccc1	-5.5%	i	i	-19.7%	4.0%	-7.1%
Cc1cc2c(NCCc3ccccc3)ncnc2s1	-3.5%	i	i	?	0.4%	-23.5%
O=C(NCCC1=CCCCC1)c1c(O)nc2sccn2c1=O	0.1%	?	5.17µM*	-22.7%	18.3%	-21.2%
COc1ccc(CNC(=O)C2CC(c3ccccc3C(F)(F)F)=NO2)cc1 (stereo unspecified)	19.2%[9.22 µM]	i	i	4.2%	-13.2%	7.6%
CCOC(=O)CC(=O)CSc1nc(-c2cccnc2)ccc1C#N	-18.4%	i	i	27.9%	-4.8%	16.0%
COc1ccc(-n2ncc3c(N4CCN(Cc5ccccc5)CC4)ncnc32)cc1	?	?	13µM*	?	20.6µM*	14.6µM*
SMILES	SW480 rereplic	KB-3-1 tox	KB-V1 MDR tox	HT1080 IDH1KD tx	MCF10A rereplic	HT1080-NT tox
Cc1cccc2sc(NC(=O)C3CC3)nc12	1.2%	i	i	3.7%	?	4.7%
Cc1ccc2oc(=O)cc(CN3CCN(C/C=C/c4ccccc4)CC3)c2c1	-31.5%	i	i	10.4%	-1.8%	-0.2%
C#CCSC1=C(C#N)C(c2cccs2)C(C(=O)OCC)=C(C)N1 (stereo unspecified)	3.5%	i	10.3µM*	-10.8%	14.3%	9.4%
CCn1cc(C(=O)N2CCN(c3ccc(OC)cc3)CC2)c2cc(OC)c(OC)cc2c1=O	-2.0%	i	?	4.9%	-2.8%	-0.4%
Cc1ccc(S(=O)(=O)N2CCN(C(=O)C3COc4ccccc4O3)CC2)cc1C (stereo unspecified)	0.9%	i	9.2µM*	-0.1%	11.8%	-2.4%
COc1ccc(/C=C/C(=O)N2CCCc3ccccc32)cc1	?	i	13µM*	15.5%	?	15.9%
COc1nc(-c2ccc(C)cc2)ccc1-c1noc(-c2cccnc2)n1	-12.9%	i	i	17.4%	20.6µM*	18.7%
O=C1NC(c2cccs2)Nc2ccccc21 (stereo unspecified)	19.5%	i	i	0.3%	9.9%	-0.1%
O=C(C[n+]1ccnc2ccccc21)c1ccc(Br)cc1	·	i	i	·	·	·
CSc1ccc(/C=C(/NC(=O)c2ccco2)C(=O)N2CCCCCC2)cc1	2.1%	·	·	7.9%	-8.8%	-12.1%
COc1ccccc1C(=O)N1CCN(c2cccc(Cl)c2)CC1	?	?	?	2.59µM*	?	2.59µM*
Cc1ccc(C(=O)N2CCCCCC2)cc1S(=O)(=O)Nc1ccccc1	-4.7%	i	?	0.0%	2.1%	3.6%
NC(N)=N/N=C/c1ccc(OCc2ccccc2Cl)cc1	13µM*	?	i	15.8µM*	-1.2%	12.6µM*
CC1(C(=O)Nc2ccc3c(c2)OCO3)Cc2c(-c3cccc(C(N)=O)c3)ccnc2O1 (stereo unspecified)	·	7.31µM*	?	3.66µM*	·	?
COc1ccc(C(=O)CCC(=O)N2CCN(c3ccc([N+](=O)[O-])cc3)CC2)cc1	-32.4%	i	i	-3.8%	-0.8%	-6.5%
COc1cccc(-c2cnc3c(NC=O)cc(-c4ccoc4)cn23)c1	·	i	?	-8.8%	·	-10.3%
OC[C@H]1O[C@@H](c2nc(-c3cccc4ccccc34)no2)[C@H](O)[C@@H]1O	·	i	i	-16.3%	·	?
Cc1ccccc1-c1nc(CNC(=O)NC2CCCCC2)c(C)o1	·	i	i	·	·	·
Cc1ccc(NC(=O)Cn2c(-c3ccc(F)cc3)cnc2SCC(=O)Nc2c(C)cccc2C)cc1	?	i	i	?	4.61µM*	-28.9%
